The values that follow come from PubChem BioAssay AID1851 (National Center for Advancing Translational Sciences (NCATS), 2009).

The whole screen tested about 16,000 compounds, of which about 4,000 (25%) were called active. Another 26% or so got no clear call; they are omitted. Calls follow the shape of the dose curve; as a rule, active = well fitted curve in the direction sought with a large enough effect; inconclusive = small, poorly fitted or top-dose-only effect, or effect the other way; inactive = no such curve, though single readings can be large or run the other way. Not all results are given here.
% is scaled to controls: 0 for no effect and ±100 for the full control effect.

The experiment deals with Cytochrome P450 2C9 (Homo sapiens) (UniProt P11712). Description: Cytochrome panel assay with activity outcomes. To be noted: recombinant CYP, pro-luciferin dealkylation, luminescence, p450-cyp2c9; series mostly up to 57.1 µM; activity, negative = inhibition: at the top concentration.
Cytochrome P450 2C9 (Homo sapiens), sequence (P11712 whole entry, looked up): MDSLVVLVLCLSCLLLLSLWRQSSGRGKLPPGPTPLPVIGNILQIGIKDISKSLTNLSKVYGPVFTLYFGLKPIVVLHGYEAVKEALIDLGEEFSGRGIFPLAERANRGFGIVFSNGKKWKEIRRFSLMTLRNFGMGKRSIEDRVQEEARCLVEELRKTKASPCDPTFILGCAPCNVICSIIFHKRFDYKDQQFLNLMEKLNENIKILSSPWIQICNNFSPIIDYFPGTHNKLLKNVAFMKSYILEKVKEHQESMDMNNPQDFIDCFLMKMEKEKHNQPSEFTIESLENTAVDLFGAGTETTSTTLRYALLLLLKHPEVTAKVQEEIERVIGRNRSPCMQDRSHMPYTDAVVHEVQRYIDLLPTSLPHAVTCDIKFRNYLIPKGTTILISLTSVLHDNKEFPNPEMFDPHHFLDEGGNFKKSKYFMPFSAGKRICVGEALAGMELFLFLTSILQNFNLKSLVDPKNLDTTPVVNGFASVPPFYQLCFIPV
Consider `CCOc1cc(/C=N/NC(=O)COc2cccc(C)c2)ccc1OC(=O)c1cccs1`, for which the AC50 is 3.16 µM (active).

As to `O=S(=O)(N/N=C\c1ccc2c(c1)OCO2)c1ccc(Cl)cc1`, the concentration at half-maximal activity (AC50) was 1.12 µM (active).

Turning to `CN(Cc1ccco1)c1cc(-c2ccc3c(c2)OCO3)ncn1`, the activity, negative = inhibition was -13% [at 2.29 µM] (inactive). As for `Cc1ccc(SCCNC(=O)c2ccccc2)cc1`, the AC50 is 17.8 µM (active). Still for that read-out and setting: as for `Cc1ccc(C(=O)C(OC(=O)COc2ccccc2C)c2ccccc2)cc1` (stereo unspecified), the figure is 15.8 µM (active). For the compound `Cc1ccccc1C(=O)N1CCN(c2ccc([N+](=O)[O-])c(NCc3ccco3)c2)CC1`, the AC50 was 2.24 µM (active). The same measure, in the same setting: as for `Cc1c(C(=O)NC2CCCc3ccccc32)oc2ccc(S(=O)(=O)N3CCOCC3)cc12` (stereo unspecified), the figure is 7.08 µM (active).

`N#Cc1ccc(C(=O)Nc2ccc(N3CCN(C(=O)c4ccco4)CC3)cc2)c(F)c1`: the “activity, negative = inhibition” value is -19.7% (inactive). As to `CC(=O)Nc1nnc(CCN2CCCCC2)s1`, the “activity, negative = inhibition” value is 0.582% (inactive). The same measure, in the same setting: as for `CSc1ncnc2c1ncn2[C@@H]1O[C@@H](CO)[C@H](O)O[C@@H]1O`, the figure is 1.22% [at 11.4 µM] (inactive); as for `COC(=O)C(Cc1c[nH]c2ccccc12)NC(=O)C(C)C` (stereo unspecified), -33.5% (inactive). On to `CCOC(=O)c1cc(-c2ccccc2)sc1NC(=O)c1ccc(OC)cc1`, for which the AC50 is 11.2 µM (active). On to `CCCC1c2c(ccc3ccccc23)Oc2ccc3ccccc3c21`, for which the activity, negative = inhibition is -4.51% [at 11.4 µM] (inactive).

For `O=C(CNCCO)N1CCc2ccccc21`, the “activity, negative = inhibition” value is -2.25% (inactive). Consider `Cc1cc(SCC(=O)c2ccccc2)nc(SCC(=O)c2ccccc2)n1`, for which the AC50 was 0.891 µM (active). Turning to `CN1CCN(CN2C(=O)C3C4C=CC(C3C2=O)C2C3C(=O)N(CN5CCN(C)CC5)C(=O)C3C42)CC1` (stereo unspecified), the activity, negative = inhibition is -2.91% [at 11.4 µM] (inactive). As for `C#CCCCO/N=C1/C[C@@H](O)[C@@H](O)[C@@H]2[C@@H]3C(=O)N(CCC(=O)OCC)C(=O)[C@H]3CC[C@@H]12`, the activity, negative = inhibition was 2.98% [at 11.4 µM] (inactive). As for `CCOc1ccc(N(C(=O)/C=C/C(=O)Nc2cc(C)on2)C(C(=O)NC2CCCC2)c2ccccc2C)cc1` (stereo unspecified), the half-maximal activity concentration (AC50) was 3.16 µM (active). With `COc1ccc2c(Cl)c(C(=O)NCCCn3ccnc3)sc2c1Cl`, the half-maximal activity concentration (AC50) is 0.891 µM (active). As for `CCn1c(-c2ccccc2Cl)nn(CC(=O)Nc2ccc(OC)cc2)c1=S`, the half-maximal activity concentration (AC50) is 2.24 µM (active). In the case of `C[C@@H](c1ccccc1)N1C(=O)[C@H]2[C@H]3[C@H](O)[C@H](O)C/C(=N/OC[C@@H](O)COCc4ccco4)[C@@H]3CC[C@@H]2C1=O`, the activity, negative = inhibition is 2.8% [at 11.4 µM] (inactive). On to `CCC(=O)O[C@H](CC(=O)O)C[N+](C)(C)C`, for which the “activity, negative = inhibition” value is -21.4% (inactive).

`COC(=O)C/C=C\[C@H](C)[C@@H](OC)c1ccccc1Br`: the activity, negative = inhibition was -6.68% [at 11.4 µM] (inactive). For the compound `Nc1nc(Nc2ccccc2)nc2c1ncn2[C@@H]1O[C@@H](CO)[C@H](O)[C@@H]1O`, the “activity, negative = inhibition” value is -3.52% (inactive). Take `COCCNc1ccnc(-c2ccccc2C)n1`: the activity, negative = inhibition is -5% [at 2.29 µM] (inactive). On the same count and under the same terms, the same measure for `C[C@@H](c1ccccc1)N1C(=O)[C@H]2[C@@H]3[C@H](O)[C@H](O)CC(=O)[C@H]3CC[C@H]2C1=O`: -15.7% [at 11.4 µM] (inactive).

For `Cc1ccc(CNC(=O)Cc2csc(Nc3nc(=S)[nH]c4ccccc34)n2)cc1`, the AC50 was 0.891 µM (active). The same measure, in the same setting: as for `CC1CCCC(C)N1C(=O)c1ccccc1Nc1ccc(SC(F)F)cc1` (stereo unspecified), the figure is 7.08 µM (active). Turning to `Cc1ccc(NC(=S)NC2CCCC2)cc1`, the “activity, negative = inhibition” value was -11.4% (inactive). Still for that read-out and setting: the same measure for `O=C(Nc1ccc(OC(=O)c2cccnc2)cc1)c1cccnc1`: -16.9% (inactive).

On to `CO[C@H]1COC(=O)CCC[C@@H](C)[C@H](OC)COC(=O)[C@@H](C)NC(=O)C/C=C\[C@@H]1C`, for which the activity, negative = inhibition is -11.7% [at 11.4 µM] (inactive). On the same count and under the same terms, as for `CC(C)(CO[C@H]1C[C@H]2CC[C@@]1(C)C2(C)C)[N+](=O)[O-]`, the figure is -3.36% [at 11.4 µM] (inactive). As to `CC(=O)OC[C@@H]1O[C@@H](O/N=C2/C[C@@H](O)[C@@H](O)[C@@H]3[C@@H]4C(=O)N(c5cccc(Oc6ccccc6)c5)C(=O)[C@H]4CC[C@H]23)[C@H](OC(C)=O)[C@H](OC(C)=O)[C@@H]1OC(C)=O`, the activity, negative = inhibition was 1.66% [at 11.4 µM] (inactive). On the same count and under the same terms, as for `CSc1nc2cc(S(=O)(=O)N3CCCCC3)ccc2s1`, the figure is -29.2% [at 11.4 µM] (inactive); as for `O=C(CN1C(=O)NC2(CCCC2)C1=O)NCCC1=CCCCC1`, -10.1% (inactive).

With `O=[N+]([O-])c1cc(/C=N/O)ccc1SCc1ccccc1`, the “activity, negative = inhibition” value was 19.7% (inactive).

With `c1nc(NCCN2CCOCC2)c2cc(-c3ccoc3)ccc2n1`, the activity, negative = inhibition is -2.85% [at 2.29 µM] (inactive). Still for that read-out and setting: the same measure for `CO[C@H]1C[C@@H]2C[C@H](O)C[C@@H](CC(=O)O[C@@H](/C=C\CC(C)C)C[C@@H]3CC[C@H](C)[C@@H](C1)O3)O2`: 1.57% [at 11.4 µM] (inactive); for `Cc1ccccc1S(=O)(=O)O[C@@H]1NS(=O)(=O)c2ccccc21`: 20.8% [at 11.4 µM] (inactive). For `CCN(CC)C(=O)CSc1nc2ccc(NC(=O)CSc3nnc(COc4ccccc4C)n3C)cc2s1`, the concentration at half-maximal activity (AC50) was 1.58 µM (active).

Turning to `CC(C)CC1NC(=S)N(C2CCCCC2)C1=O` (stereo unspecified), the concentration at half-maximal activity (AC50) is 17.8 µM (active).

Consider `N#Cc1cc(-c2ccccc2)cnc1Sc1ccc(Cl)cc1`, for which the concentration at half-maximal activity (AC50) is 3.55 µM (active). Take `O=C(N/N=C\c1cccc(O)c1)c1ccncc1`: the activity, negative = inhibition was 1.23% [at 11.4 µM] (inactive). The same measure, in the same setting: as for `Cc1cccc(OCC(=O)N/N=C\C=C\c2ccc3c(c2)OCO3)c1C`, the figure is 8.15% (inactive). `COc1ccc(C(=O)Nc2ccc(OCC(F)(F)C(F)F)c(C(F)(F)F)c2)cc1OC`: the half-maximal activity concentration (AC50) is 7.94 µM (active). For `COc1cc(CN2CCCCC2)cc2cc(C(=O)O)c(=O)oc12`, the activity, negative = inhibition was 15.6% [at 11.4 µM] (inactive). `Cc1ccc(NC(=O)CCN2C(=O)c3ccncc3C2=O)cc1`: the AC50 was 14.1 µM (active). Take `O=C(O)Cc1ccc2ocnc2c1`: the AC50 entry is “inactive”. In the case of `CCc1c2c(nc3c(C(C)C)cccc13)-c1cccc(=O)n1C2`, the AC50 is 15.8 µM (active). Turning to `CN(C)CCCN1c2ccc(O)cc2Sc2ccc(Cl)cc21`, the activity, negative = inhibition is -1.91% [at 11.4 µM] (inactive). On the same count and under the same terms, as for `COC(=O)C/C=C1\c2ccccc2[C@H](OC)[C@H]1C`, the figure is 15.8% [at 11.4 µM] (inactive); as for `O=C(O)CC12C[C@H]3C[C@@H](CC(O)(C3)C1)C2`, -4.71% [at 11.4 µM] (inactive). The same measure, in the same setting: as for `O=C1COC(c2ccccc2O)=NN1CCCN1CCCC1`, the figure is 2.77% [at 11.4 µM] (inactive); as for `[O-][n+]1c(CN2CCCCC2)nc2cccc3c2c1-c1ccccc1-3`, -15.3% [at 11.4 µM] (inactive); as for `Cc1ccccc1-c1nccc(NCc2cccnc2)n1`, -17.5% [at 2.29 µM] (inactive). On to `CC(=O)c1cccc(NC(=O)/C(=C\c2ccco2)NC(=O)c2cccs2)c1`, for which the half-maximal activity concentration (AC50) is 8.91 µM (active).
